Screens deposited in PubChem BioAssay by National Center for Advancing Translational Sciences (NCATS).
ERK EGF block: blocks ERK signaling stimulated by EGF. HEK293-V1b, EGF-stimulated phospho-ERK AlphaScreen. Potency, µM (titrated, usually from 11.5 µM), without a hit: at the highest dose activity change, negative = inhibition, actives largely listed as inhibitors. 130,000 tested, 0.41% active; active means well fitted inhibition curve with a large enough effect;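 further: plate controls were stimulated vehicle wells for no effect and unstimulated vehicle basal for full effect; nearly all actives have a fitted effect of over 55% in size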
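Stably V1b-transfected HEK293 cells; 30 min compound, then EGF 25 nM final for 5 min at 37C; 10 min lysis; phospho-ERK by AlphaScreen after 5 hr beads at room temperature.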
* marks the source's active call; other numbers are inactive results; ! = not confirmed by another sample; [ ] = dose if it differs, or a comment. This is one part of a sample in which hits are shown more often than they occur. Potency means the concentration at half of the fitted maximal effect.

SMILES	ERK EGF block
O=[N+]([O-])c1ccc(N/N=C2\CC3CC=CC23)c([N+](=O)[O-])c1 (stereo not given)	14µM*
CC(C)C(=O)NC(=S)Nc1ccc(CN2CCOCC2)cc1	-7%
Cc1cc(F)ccc1S(=O)(=O)Nc1ncnc2sc3c(c12)CCC3	1%[57.5 µM]
CS(=O)(=O)c1ccc(CNC(=O)[C@H]2C[C@@H]2[C@H](NP(=O)(c2ccccc2)c2ccccc2)c2ccccc2)cc1	2%
COc1ccc(Nc2ncnc3ccc([N+](=O)[O-])cc23)c(OC)c1	1%
CCc1c(C)sc(NC(=S)Nc2nc(C)cc(C)n2)c1C(=O)OC	-1%
CC1=NN(c2cccc(C(=O)O)c2)C(=O)/C1=C\C=C\c1ccco1	2%
O=C(/C=C/c1ccco1)Nc1nc(-c2ccccc2)cs1	25µM*
Cc1nn(-c2ccccc2)c(N)c1C1(O)C(=O)N(C)c2ccccc21 (stereo not given)	7%
CCN(CC)CCCCn1c(-c2ccccc2)nc2c(NC3CCCCC3)nc(C)nc21	-3%
CC1(C)Cc2c(c(N3CCOCC3)nc3sc(C(=O)N4CCCCC4)c(N)c23)CO1	-1%
C=C(C(C)=O)C(O)c1cccc(OC)c1 (stereo not given)	-1%
O=C(O)c1cccc(Nc2cc(Cl)c3nonc3c2[N+](=O)[O-])c1	0%
COc1ccc(CNC(=O)Nc2cc(C)ccc2C)cc1	-5%
O=C(c1cnccn1)N1CCC2(CC1)CCN(c1cccc(-c3ccccc3)c1)CC2	2%
c1cncc(CNc2ncnc3sc4c(c23)CCC4)c1	-14%[57.5 µM]
C[C@H]1C[C@]2(O[C@@H]2C)C(=O)O[C@@H]2CCN(C)C/C=C(/COC(=O)[C@]1(C)O)C2=O	2%
Cc1nc(NC2CCCCC2)c2nc(-c3ccccc3)n(CCN3CCCC3)c2n1	5%
CCN1C(=C(C#N)C#N)C=Cc2ccccc21	-5%
Cc1cc(O)cc(O)c1C(=O)OC1(C)C(=O)C=C2C=C(/C=C/C(=O)O)OC=C2C1=O (stereo not given)	-9%
Clc1cncc(Cl)c1NNc1c2ccccc2nc2ccccc12	13µM*
C[C@@]12CCC(O)C[C@H]1CCc1ccccc12 (stereo not given in full)	21%
c1ncc(-c2ccc3c(c2)OCO3)c(NCCc2cnc[nH]2)n1	16%
O=C1C(=O)N(Cc2ccc(Cl)c(Cl)c2)c2ccccc21	-3%
COc1ccc2c(c1)O[C@@H](c1ccc3c(c1)OCO3)[C@H](OC(=O)Nc1ccc(OC(F)F)cc1)C2=O	-5%
SMILES	ERK EGF block
Cc1sc2ncnc(N[C@@H](Cc3c[nH]c4ccccc34)C(=O)O)c2c1C	6%
O=C(Nc1ccc([N+](=O)[O-])cc1Cl)c1cc(Cl)ccc1O	-10%
COc1cc(OC)c2c(c1)OC(c1ccccc1)CC2=O (stereo not given)	0%
O=c1c(-c2ccc(O)cc2)coc2c(C3OC(CO)C(O)C(O)C3O)c(O)ccc12 (stereo not given)	0%
CCOC(=O)c1cccc(NC(=O)/C=C/c2ccc([N+](=O)[O-])cc2)c1	32µM*
O=c1oc2cc(O)ccc2cc1-c1ccc2c(c1)OCCO2	1%
COc1ccc(-c2nn(-c3ccccc3)cc2/C=N/Nc2ccc3ccccc3n2)cc1OC	4%
NCCCCC(NC(CCc1ccccc1)C(=O)O)C(=O)N1CCCC1C(=O)O (stereo not given)	-1%
CCCCCCN1C=C/C(=C\C=C(C#N)C#N)c2ccccc21	14µM*
O=C(O)c1ccc(N/N=C/c2ccc3c(c2)OCO3)cc1	3%
CCCC/C=C/C(NC(=O)c1ccco1)c1ccccc1 (stereo not given)	0%
Cc1cccc(N=C2NC(=O)/C(=C/c3cccs3)S2)c1	25µM*
Cc1nnc(SCC2=C(C(=O)O)N3C(=O)[C@@H](NC(=O)Cn4cnnn4)[C@@H]3SC2)s1	-13%[25.7 µM]
CCOC(=O)C(=O)C1(C(=O)OCC)Oc2cc(OC)cc(OC)c2C(=O)C1c1ccccc1 (stereo not given)	16%
COc1cccc([C@@H]2Oc3ccc(OC)cc3C[C@H]2OC(=O)NS(=O)(=O)c2ccc(F)cc2)c1	10%
COc1ccc2c(c1)C(=O)[C@@H](OC(=O)NS(=O)(=O)c1ccc(F)cc1)[C@H](c1ccc(OC)c(Br)c1)O2	-5%
COc1cc(OC)c2c(c1C(CCN1CCOCC1)c1ccc(N(C)C)cc1)OC(=O)CC2c1ccc(N(C)C)cc1 (stereo not given)	-6%[57.5 µM]
CCOC(=O)c1nc2ccccc2nc1C	2%
COCC(C)Nc1ccc(S(=O)(=O)N2CCCC2)cc1[N+](=O)[O-] (stereo not given)	6%
C[C@@H]1C[C@](C)(C(=O)c2ccco2)C=C1c1ccco1	-1%
CCN(CC)c1ccc(/C=C(/C#N)C(=O)NC(C)C)o1	-7%
C=C1C(=O)C=C2CN(C(=O)c3ccccc3)[C@@](Cc3ccc(OC)cc3)(C(=O)OC)[C@@H]12	13µM*
CC1=NN(c2ccc(Cl)cc2)C(=O)/C1=C\c1cccn1-c1ccc(S(N)(=O)=O)cc1	25µM*
O=C(NS(=O)(=O)c1ccc(F)cc1)O[C@@H]1C(=O)c2cc(Br)ccc2O[C@H]1c1ccc2c(c1)OCO2	-6%
O=C1C(Nc2ccc(O)cc2)=C/C(=N/S(=O)(=O)c2cccs2)c2ccccc21	18µM*
SMILES	ERK EGF block
COc1ccc2c(c1)C(=O)[C@H](OC(=O)Nc1cc(OC)c(OC)c(OC)c1)[C@@H](c1ccc(OC)c(Br)c1)O2	3%
CC(O)[C@@H](O)[C@H]1CNc2nc(N)[nH]c(=O)c2N1 (stereo not given in full)	7%
CCC1OC(=O)C(C)[C@@H](O[C@H]2C[C@@](C)(OC)C(O)C(C)O2)C(C)[C@@H](O[C@@H]2OC(C)CC(N(C)C)C2O)[C@@](C)(O)CC(C)CN(C)C(C)C(O)[C@]1(C)O (stereo not given in full)	4%
Cc1ccc(C(=O)NC(=S)/C=C2\N(C)c3ccccc3C2(C)C)cc1	25µM*
Cc1cc(NC(=O)c2ccc(Cl)c([N+](=O)[O-])c2)no1	-5%[57.5 µM]
Cc1ccc(-n2[nH]c(C)c(/C=N/Nc3ccc([N+](=O)[O-])cc3[N+](=O)[O-])c2=O)cc1C	16µM*
Cc1ccc(Sc2ccc(CN3CCCCC3)cc2[N+](=O)[O-])cc1	10µM*
CCCC(=O)OCC(=O)Nc1ccc(N=Nc2ccccc2)cc1	-3%
C[C@H]1C(O)[C@@]23CCC4C5(C=[N+](CCO)C[C@]4(C)CCC5)C2C[C@@H]1C3 (stereo not given in full)	-2%
O=C1C(NS(=O)(=O)c2cccs2)=C(N2CCN(Cc3ccccc3)CC2)C(=O)c2ccccc21	16µM*
C=CCN1C(=O)/C(=C\c2cc(Br)c(OCc3ccccn3)c(OC)c2)SC1=S	0%
CN(C)/C=C(/C(=O)c1ccc(Cl)cc1)n1cncn1	-5%
CCCCC[C@H](O)/C=C/C=C\C=C\[C@@H](O)C/C=C\CCCC(=O)O	7%
